Values joined by “and” are separate entries in the source; they are usually repeats but may differ in a detail not shown here. Identical values can stand only once. The panel holds about 79,000 compounds, 15% with a hit somewhere; the sample as a whole holds those more often. A structure can be active in one record and inactive in another. Active and inactive are the calls of the source. Cut-off read from the data, not from the text of the source: active = growth inhibition above about 70%; inactive = the rest.
Assay: NCI Yeast Anticancer Drug Screen. Data for the rad50 strain (AID 155);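 note: 0% = growth of vehicle-only cultures of the same strain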
Details: S. cerevisiae rad50 strain growth inhibition, stronger effect = higher value
Procedure: Growth inhibition of yeast strains with defined genetic alterations is measured as a screen for potential anti-cancer activity. Selected strains with alterations in DNA damage repair or cell cycle control were exposed to compounds and growth inhibition was measured relative to vehicle treated controls. The strain used in this assay is rad50

[1] = at 5.0 µM (retest, dose inferred, filed as 0.5)
[2] = at 50.0 µM (retest, dose inferred, filed as 5.0)

| Compound | growth inhibition [1] | growth inhibition [2] | growth inhibition (at 50.0 µM) |
| --- | --- | --- | --- |
| CC1(C)C(c2ccccc2)=Nc2ccccc21 | 0% (inactive) | 36% (inactive) | 34.1% (inactive) |
| COC(=O)C1C(O)C(C)C(O)C(C)C=C(C)C2=C3C(=C(C)C(=O)c4c(O)c(c(C)c(OC(C)=O)c43)NC(=O)C(C)=C/C=C\C(C)C(O)C(C)C1O)OCO2 (configuration not stated) | -11% (inactive) | -37% (inactive) | 53.1% (inactive) and 5.45% (inactive) |
| COc1nc(NC2OC(CO)C(O)C(O)C2O)c(Cl)c(=O)n1C (configuration not stated) | 1% (inactive) | 5% (inactive) | 17.7% (inactive) |
| COC(=O)[C@]1(C)CCC[C@]2(C)c3ccc(C(C)C)cc3CC[C@@H]12 | 0% (inactive) | 40% (inactive) | -12.8% (inactive) and 98.4% (active) |
| CCOC(=O)/C(C#N)=C\c1ccc([N+](=O)[O-])o1 | 15% (inactive) | 98% (active) | -8.25% (inactive) and 99% (active) |
| CC(C)OC(=S)SSC(=S)OC(C)C | 5% (inactive) and 11% (inactive) | 99% (active) and 98% (active) | 99.4% (active) |
| c1ccc(CSC(SCc2ccccc2)(c2ccccc2)c2ccccc2)cc1 | 30% (inactive) | 88% (active) | 14.4% (inactive) and 72% (active) |
| CC(=O)OCC(OC(C)=O)C(OC(C)=O)C(OC(C)=O)C(OC(C)=O)C(/C=N/Nc1ccccc1)=N/Nc1ccccc1 (configuration not stated) | 21% (inactive) and -14% (inactive) | 90% (active) and 4% (inactive) | 94.8% (active) and 57.6% (inactive) |
| C=C[C@]1(C)C=C2C(O)CC3C(C)(C)CCC[C@]3(CO)C2CC1 (some centres not stated) | 8% (inactive) | 99% (active) | 99.2% (active) |
| N=S(c1ccccc1[N+](=O)[O-])c1ccccc1[N+](=O)[O-] | 13% (inactive) and 8% (inactive) | 4% (inactive) and 52% (inactive) | 68.2% (inactive) and 54.1% (inactive) |
| CC(O)CN1CCN(CC(C)O)CC1.[I][Pt+2][I] (configuration not stated) | -5% (inactive) | 27% (inactive) | 59.7% (inactive) |
| NC1=C(Cl)C(=O)c2ccccc2C1=O | 6% (inactive) and 9% (inactive) | 97% (active) and 99% (active) | 87.5% (active) and 98.2% (active) |
| CCCCCCC(C(=O)OCC)N1C(=O)c2ccccc2S1(=O)=O (configuration not stated) | -3% (inactive) | 36% (inactive) | 2.55% (inactive) |
| Nc1ccccc1Oc1ccc(Cl)cc1Cl | 27% (inactive) | 48% (inactive) | 92% (active) |

Reference: PubChem BioAssay (NCI)
